Rows were chosen to be rich in hits. Some 3.2% of all compounds tested hit in one or more screens of this group.
CBFb-RUNX1 inh: qHTS Assay for Compounds Blocking the Interaction Between CBF-beta and RUNX1 for the Treatment of Acute Myeloid Leukemia; AlphaScreen CBFb-His/RUNX1-biotin binding, biochemical; Potency, µM (top dose mostly 59.8 µM), without a hit: at the highest dose activity, negative = inhibition, most hits filed as inhibitors; 230,000 tested, under 10 active; also: % of control where 0% means no effect
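Inhibition was taken as any reduction in AlphaScreen signal from the CBF-beta–RUNX1 pair (His and biotin tags, 30 nM each), measured after compound (15 min) and bead (90 min) incubations at room temperature.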
Tau FP inhib: qHTS for Inhibitors of Tau Fibril Formation, Fluorescence Polarization; Microtubule-associated protein tau (Homo sapiens), P10636; K18 P301L tau heparin fibrillization, Alexa594 FP, 6 h; Potency, µM (titrated, usually from 57.7 µM), without a hit: at the highest dose activity, negative = inhibition, most hits filed as inhibitors; 0.39% of 280,000 active; AID 1468, 2008; also: potency is read from the fitted curve at half-maximal effect; % is scaled to controls: 0 for no effect and ±100 for the full control effect; nearly all actives have a fitted effect of over 55% in size
Target sequence (P10636 561-689 P618L limits assumed): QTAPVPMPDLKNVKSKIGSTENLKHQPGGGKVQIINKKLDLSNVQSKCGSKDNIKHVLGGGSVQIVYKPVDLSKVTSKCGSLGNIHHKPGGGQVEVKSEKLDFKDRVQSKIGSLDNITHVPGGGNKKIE
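Human K18 P301L fragment (15 uM unlabeled plus 0.24 uM Alexa 594-labeled) in 100 mM sodium acetate pH 7 with compound, aggregation induced by 20 uM heparin for 6 hr at 37 C. ThT (30 uM) added for 1 hr, then Alexa 594 FP read.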
Lamin A splicing: qHTS Assay for Modulators of Lamin A Splicing; HeLa LMNA splicing GFP/RFP minigene ratio, 48 h; Potency, µM (series often up to 46.1 µM), inactives show at the top dose ratio change, negative = inhibition, usual class: inhibitors; 0.01% of 200,000 active; AID 1487, 2009; active = well fitted inhibition curve with a large enough effect in the signal ratio, with a control signal flat, not every such curve was filed as active; inconclusive = small, poorly fitted or top-dose-only effect, or effect the other way, or a change in a side signal; the % refers to the signal ratio; also: potency is read from the fitted curve at half-maximal effect; % is scaled to controls: 0 for no effect and ±100 for the full control effect
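Read-out is the ratio of GFP to DsRed2 object intensity, acquired by 488 nm laser-scanning cytometry on HeLa lamin A-EGFP minigene reporter cells. Compound incubation 48 hrs at 37 °C in Opti-MEM with 2% FBS; DMSO 0.5% final.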
JMJD2E inh: qHTS Assay for Inhibitors of Human Jumonji Domain Containing 2E (JMJD2E); JMJD2E catalytic domain, FDH-coupled NADH fluorescence (FDH is formaldehyde dehydrogenase); Lysine-specific demethylase 4E (Homo sapiens), B2RXH2; Potency, µM (top dose mostly 57.1 µM), for the others: top-dose activity change, negative = inhibition, hits mostly inhibitors; 1.6% of 230,000 active; active = well fitted inhibition curve with a large enough effect, not every such curve was filed as active; inconclusive = small, poorly fitted or top-dose-only effect, or another doubt; inactive = no such curve, though single readings can be large or run the other way;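 also: potency is read from the fitted curve at half-maximal effect; 0% = wells with enzyme and -100% = buffer wells without enzyme; nearly all actives have a fitted effect of over 50% in size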
Target sequence (B2RXH2 1-337 limits assumed): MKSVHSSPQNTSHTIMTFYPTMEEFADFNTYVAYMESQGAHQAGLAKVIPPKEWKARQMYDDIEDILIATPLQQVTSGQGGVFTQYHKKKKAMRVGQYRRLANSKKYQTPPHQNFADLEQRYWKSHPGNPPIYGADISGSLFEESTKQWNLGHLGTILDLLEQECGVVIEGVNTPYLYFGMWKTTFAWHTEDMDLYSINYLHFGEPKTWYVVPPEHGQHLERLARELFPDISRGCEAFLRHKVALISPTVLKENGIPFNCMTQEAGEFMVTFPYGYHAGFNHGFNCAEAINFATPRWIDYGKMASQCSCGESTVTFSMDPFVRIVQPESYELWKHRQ
Tau ThT inhib: qHTS for Inhibitors of Tau Fibril Formation, Thioflavin T Binding. recombinant tau K18 P301L, heparin-induced fibrillization, ThT fluorescence. Potency, µM (series often up to 57.4 µM), inactives show top-dose activity, negative = inhibition, usual class: inhibitors. 2.1% of 270,000 active; also: potency is read from the fitted curve at half-maximal effect; % is scaled to controls: 0 for no effect and ±100 for the full control effect; nearly all actives have a fitted effect of over 55% in size
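Recombinant human tau K18 fragment […] carrying P301L, 15 uM unlabeled plus 0.24 uM Alexa 594-labeled, was fibrillized with 20 uM heparin in 100 mM sodium acetate pH 7 for 6 hr at 37 C; 30 uM ThT fluorescence read after 1 hr.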
Tau fluor counter: Counterscreen qHTS for Inhibitors of Tau Fibril Formation, Fluorescence Polarization. tau K18 P301L (four-repeat tau fragment) Alexa594 fluorescence, heparin fibrillization. Potency, µM (top dose mostly 57.7 µM), inactives show at the top dose activity change, negative = decrease. 0.93% of 280,000 active; also: potency is read from the fitted curve at half-maximal effect; % is scaled to controls: 0 for no effect and ±100 for the full control effect; nearly all actives have a fitted effect of over 55% in size
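Human K18 P301L tau (15 uM unlabeled plus 0.24 uM Alexa 594-labeled, final) in 100 mM sodium acetate pH 7 was mixed with compound and 20 uM heparin and incubated 6 hr at 37 C.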
The depositor's hits bear a star; [ ] = dose if it differs, or a comment. Unless noted, calls follow the shape of the dose curve; as a rule, active = well fitted curve in the direction sought with a large enough effect; inconclusive = small, poorly fitted or top-dose-only effect, or another doubt; inactive = no such curve, though single readings can be large; an effect the other way counts as inactive or inconclusive.

For COc1cccc(C(=O)Nc2ccc3nc(N4CCN(c5ncccn5)CC4)cc(C)c3c2)c1OC the results were CBFb-RUNX1 inh 1%, Tau FP inhib 9%, Lamin A splicing inconclusive, JMJD2E inh inconclusive, Tau ThT inhib 8.9µM* and Tau fluor counter -30%.
Screening COc1ccc(Nc2cc(C(=O)NCCCN(C)C3CCCCC3)c3ccccc3n2)cc1 returned Tau FP inhib inconclusive, Tau ThT inhib inconclusive and Tau fluor counter 11µM*[quencher].
Screening Cc1cccc(N(C)S(=O)(=O)c2nnc(NC(=O)C3CCCCC3)s2)c1 returned Tau FP inhib -4%, Lamin A splicing -28%[46 µM], Tau ThT inhib -8% and Tau fluor counter -13%.
COc1cc(/C=N/NC(=O)c2sc3ccccc3c2Cl)ccc1OC(=O)c1ccc([N+](=O)[O-])cc1 was read as CBFb-RUNX1 inh 13%, Tau FP inhib 3%, JMJD2E inh 4%, Tau ThT inhib 1.3µM* and Tau fluor counter inconclusive.
Screening O=C(CCc1ccc(S(=O)(=O)N2CCOCC2)cc1)N/N=C/c1ccc(F)cc1F returned CBFb-RUNX1 inh 8%, Tau FP inhib -8%, Lamin A splicing -5%[46 µM], JMJD2E inh 1%, Tau ThT inhib 3% and Tau fluor counter -8%.
O=c1cc(-c2cc(O)c(O)c(O)c2)oc2cc(O)cc(O)c12 was read as Tau FP inhib 5%, Lamin A splicing 23%, JMJD2E inh 10µM*, Tau ThT inhib 7.9µM* and Tau fluor counter 16µM*[quencher].
C(=N\Nc1nc2ccccc2[nH]1)/c1ccccn1 was read as CBFb-RUNX1 inh inconclusive, Tau FP inhib -9%, JMJD2E inh -11%, Tau ThT inhib inconclusive and Tau fluor counter -23%.
Screening CC1CCCN(S(=O)(=O)c2cc3c4c(c2)CC(=O)N4CCC3)C1 (centres undefined) returned Tau FP inhib -6%, Lamin A splicing 3%[46 µM], Tau ThT inhib -3% and Tau fluor counter -1%.
Screening Cn1cc(/C=C/C(=O)c2ccccc2)c2ccccc21 returned CBFb-RUNX1 inh 21%, Tau FP inhib -6%, Lamin A splicing 2%[46 µM], JMJD2E inh -27%, Tau ThT inhib inconclusive and Tau fluor counter inconclusive.
Screening CC(C)C[C@H](NC(=O)[C@H](CCCCN)NC(=O)[C@H](CCCNC(=N)N)NC(=O)[C@H](C)NC(=O)[C@H](CO)NC(=O)[C@H](CCCCN)NC(=O)[C@H](CCCNC(=N)N)NC(=O)[C@H](C)NC(=O)CNC(=O)[C@@H](NC(=O)[C@H](Cc1ccccc1)NC(=O)CNC(=O)CNC(=O)[C@@H](N)Cc1ccccc1)[C@@H](C)O)C(=O)N[C@@H](C)C(=O)N[C@@H](CC(N)=O)C(=O)N[C@@H](CCC(N)=O)C(=O)O returned CBFb-RUNX1 inh 10%.
CCCc1ccc(C2Sc3ccccc3NC3=C2C(=O)c2ccccc23)cc1 (centres undefined) was read as Tau FP inhib inconclusive, Tau ThT inhib inconclusive and Tau fluor counter 3.2µM*[quencher].
O=C(CSc1nc2c(cnn2-c2ccc(F)cc2)c(=O)[nH]1)N1N=C(c2cccs2)CC1c1ccc(F)cc1 (centres undefined) was read as CBFb-RUNX1 inh 11%[2.36 µM], Tau FP inhib -7%, Lamin A splicing -9%, JMJD2E inh 5µM*, Tau ThT inhib inconclusive and Tau fluor counter -21%.
Screening Cc1ccsc1C=Nc1ccc(O)cc1 returned CBFb-RUNX1 inh inconclusive, Tau FP inhib 11µM*, Lamin A splicing inconclusive, JMJD2E inh 3%, Tau ThT inhib 3.5µM* and Tau fluor counter inconclusive.
Screening O=[N+]([O-])c1ccc(O)c(C2=NNC(c3ccccc3F)C2)c1 (centres undefined) returned CBFb-RUNX1 inh -16%, Tau FP inhib 6%, JMJD2E inh -14%, Tau ThT inhib 16µM* and Tau fluor counter -26%.
`COc1ccc(N2CCN(S(=O)(=O)c3ccc(F)c(C(=O)Nc4ccccc4Cl)c3)CC2)cc1` gave Tau FP inhib 12%, Lamin A splicing inconclusive, Tau ThT inhib 5% and Tau fluor counter -9%.
`Cc1nc(N)sc1-c1csc(Nc2ccc(Cl)cn2)n1` gave CBFb-RUNX1 inh -12%, Tau FP inhib -5%, Lamin A splicing inconclusive, JMJD2E inh -20%, Tau ThT inhib 7.9µM* and Tau fluor counter 14µM*[quencher].
Screening Cc1ncc(CO)c2c1Oc1nc(-c3ccc(Cl)cc3)nc(SCC(=O)N3CCCCC3)c1C2 returned Tau FP inhib -3%, Tau ThT inhib -6% and Tau fluor counter -5%.
Screening COc1ccc(CCNc2nc(-c3sc(N)nc3C)cs2)cc1OC returned CBFb-RUNX1 inh -25%, Tau FP inhib inconclusive, Lamin A splicing -11%, JMJD2E inh -7%, Tau ThT inhib 14µM* and Tau fluor counter inconclusive.
`CCCCc1nc2c(c3c1C[C@H](C)OC3)CN(S(=O)(=O)c1ccc(C#N)cc1)CC2` gave CBFb-RUNX1 inh 0%[13.1 µM], Tau FP inhib -14%[11.6 µM], Lamin A splicing inconclusive, JMJD2E inh 7%[11.4 µM], Tau ThT inhib 4%[11.5 µM] and Tau fluor counter -5%[11.6 µM].
C=CCN1C(=O)/C(=C/c2ccc(O)c(OC)c2)S/C1=N/c1nccs1 was read as CBFb-RUNX1 inh 2%, Tau FP inhib 0%, Lamin A splicing inconclusive, JMJD2E inh -8%, Tau ThT inhib inconclusive and Tau fluor counter 28µM*[quencher].
For Cn1c(=O)c2nc3ccc(NC(=O)C(F)(F)F)cc3nc2n(C)c1=O the results were Tau FP inhib -1%, Tau ThT inhib 11% and Tau fluor counter -6%.
`COc1ccc(S(=O)(=O)N(CC(=O)Nc2cccnc2)c2ccc(Cl)cc2)cc1` gave Tau FP inhib -4%, Tau ThT inhib 0% and Tau fluor counter -30%.
`COC(=O)c1ccc2c(=O)n(CCCCCC(=O)NCCc3ccccc3)c(=O)[nH]c2c1` gave Tau FP inhib -12%, Lamin A splicing 4%[46 µM], Tau ThT inhib 4% and Tau fluor counter 10%.
`COc1ccc(-c2[nH]c(-c3ccc(Cl)cc3)nc2SCC(=O)NCC2CCCO2)cc1` (centres undefined) gave Tau FP inhib 9%, Tau ThT inhib inconclusive and Tau fluor counter 13µM*[quencher].
`CC(=O)OC[C@@H]1O[C@@H](O/N=C2/C[C@@H](O)[C@@H](O)[C@@H]3[C@@H]4C(=O)N(Cc5ccccc5)C(=O)[C@H]4CC[C@@H]23)[C@H](OC(C)=O)[C@H](OC(C)=O)[C@@H]1OC(C)=O` gave CBFb-RUNX1 inh -2%[13.1 µM], Tau FP inhib -13%[11.6 µM], Tau ThT inhib -5%[11.5 µM] and Tau fluor counter -19%[11.6 µM].
`O=S(=O)(c1cccc(-c2csc(-c3ccccc3)n2)c1)N1CCOCC1` gave CBFb-RUNX1 inh 11%, Tau FP inhib -8%, Lamin A splicing inconclusive, JMJD2E inh -8%, Tau ThT inhib inconclusive and Tau fluor counter inconclusive.

Screening data (PubChem)
